# Most compounds without a hit are left out; they make up all but 19% or so of the library.
# TDP1 cell noCPT: qHTS for Inhibitors of human tyrosyl-DNA phosphodiesterase 1 (TDP1): qHTS in cells in absence of CPT. DT40 Tdp1-/- hTDP1 cells, no CPT, ATP luminescence, 48 h. Potency, µM (highest dose often 46.2 µM), without a hit: at the highest dose activity change, negative = growth inhibition, most hits filed as inhibitors. 420,000 tested, 15% active; further: potency means the concentration at half of the fitted maximal effect; on the % scale 0 is the no-effect control and ±100 the full control effect; nearly all actives have a fitted effect of over 55% in size
#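 Growth of hTDP1-complemented DT40 Tdp1-knockout cells is measured by ATP luminescence after at least 48 hr compound exposure at 37 °C, with DMSO substituting for the 20 nM CPT used in the parallel screen.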
# BCR signal inh: qHTS Assay to Find Inhibitors of Chronic Active B-Cell Receptor Signaling; ABC-DLBCL IkBa-CBG/CBR reporter, luminescence ratio, 4 h; Potency, µM (titrated, usually from 46.1 µM), for inactives: at the top dose activity change, negative = inhibition, hits mostly inhibitors; 340,000 tested, 0.05% active; AID 493014, 2011; active means well fitted inhibition curve with a large enough effect in the signal ratio, with a control signal flat, not every such curve was filed as active; inconclusive means small, poorly fitted or top-dose-only effect, or effect the other way, or a change in a side signal; the % refers to the signal ratio;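 further: potency means the concentration at half of the fitted maximal effect; plate controls were basal doxycycline-induced cells for no effect and cells given 10 µM MG132 for full effect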
#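 Compounds up to 46 uM were incubated four hours with TMD8 cells whose green CBG68 luciferase is fused to IkappaBalpha; red CBR luminescence normalised the signal, and concentration-effect curves were fitted to fusion, red and ratio data.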
# SW480 rerep: A quantitative high throughput screen for small molecules that induce DNA re-replication in SW480 colon adenocarcinoma cells; Potency, µM (doses to about 46.1 µM), inactives show at the top dose re-replication activation, most hits filed as activators; SW480 DNA re-replication, Hoechst DNA content imaging, 48 h; 340,000 tested, 1.8% active; AID 624297, 2012; further: potency means the concentration at half of the fitted maximal effect; % of control where 0% means no effect; nearly all actives have a fitted effect of over 55% in size
#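 Readout is total intensity of Hoechst-stained nuclei, excited at 405 nm and collected at 500-530 nm. Compound treatment lasted 48 hr at 37 C in 5% CO2 before staining.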
# MCF10A rerep: A quantitative high throughput screen for small molecules that induce DNA re-replication in MCF 10a normal breast cells; MCF 10A DNA re-replication, Hoechst nuclear intensity, 48 h; 350,000 tested, 2.9% active; Potency, µM (highest dose often 46.1 µM), inactives show at the highest dose activity, positive = re-replication, actives largely listed as activators; further: potency means the concentration at half of the fitted maximal effect; % of control where 0% means no effect; nearly all actives have a fitted effect of over 50% in size
# DT40 TDP1 CPT: qHTS for Inhibitors of human tyrosyl-DNA phosphodiesterase 1 (TDP1): qHTS in cells in presence of CPT; chicken DT40 Tdp1-/-;hTDP1 cells + 20 nM CPT, ATP luminescence, 48 h; Potency, µM (doses to about 46.2 µM), inactives show top-dose activity change, negative = growth inhibition, most hits filed as inhibitors; 420,000 tested, 12% active; further: potency means the concentration at half of the fitted maximal effect; on the % scale 0 is the no-effect control and ±100 the full control effect; nearly all actives have a fitted effect of over 55% in size
#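 Chicken DT40 Tdp1-/- cells stably complemented with human TDP1 were seeded at 400 cells/well in medium containing 20 nM camptothecin, exposed to pin-transferred compounds, and grown at 37 °C for at least 48 hr. Viability was read as ATP luminescence.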
# IL1B secr inh: qHTS for Inhibitors of Inflammasome Signaling: IL-1-beta AlphaLISA Primary Screen; THP-1 LPS/ATP IL-1B secretion, AlphaLISA, 16 h; stronger effect = lower value; activity change, % at 57.5 µM; 360,000 tested, 4.7% active; in the data active means activity change below about -50%; inconclusive means mostly about -30% to -49%; further: on the % scale 0 is the no-effect control and ±100 the full control effect
#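 THP-1 cells pretreated 1 hr with compounds (up to 57.5 uM final), then stimulated with LPS (250 ng/mL final) plus ATP (1.25 mM final); secreted IL-1B measured by AlphaLISA after 16 hr, decreased signal indicating inhibition.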
# Numbers without * were called inactive; ? = inconclusive; nt = not tested or not shown; ! = a repeat was not active; [ ] = dose if it differs, or a comment. Unless noted, the call rests on the fitted dose curve; in most records, active means well fitted curve in the direction sought with a large enough effect; inconclusive means small, poorly fitted or top-dose-only effect, or another doubt; inactive means no such curve, though single readings can be large; an effect the other way counts as inactive or inconclusive.
SMILES,TDP1 cell noCPT,BCR signal inh,SW480 rerep,MCF10A rerep,DT40 TDP1 CPT,IL1B secr inh
Nc1ccccc1C(=O)OC1CSC1,-8%,-2%,0%,24%,-13%,31
C=CCn1nc(C(=O)N2CCOCC2)cc1-c1sc(NC(=O)c2ccccc2)nc1C,10µM*,nt,nt,nt,15µM*,63
CCCCC[C@@H](/C=C/C=C\C/C=C\C/C=C\CCCC(=O)O)OO,-3%[0.628 µM],nt,nt,nt,-23%[0.628 µM],nt
COc1cccc(CNCCc2c[nH]c3ccccc23)c1OC,-15%,-20%,-2%,6%,2%,12
C=CCn1c(O)c(C(CC)=NCc2ccc3c(c2)OCO3)c(=O)[nH]c1=O,?,?,-9%,?,?,nt
CC(C)CCNC(=O)c1c(N)n(Cc2ccc3c(c2)OCO3)c2nc3ccccc3nc12,?,6%,2.6µM*,?,?,?
O=P1(Nc2ccc(F)cc2)COc2ccccc2OC1,-6%,?,-2%,-3%,4%,-8
Fc1ccc(-[n+]2nc(Nc3ccccc3)sc2-c2c(Cl)cccc2Cl)cc1,?,?,-44%[9.22 µM],?,18µM*,-94*
COc1ccc(N=N/C(=C\O)C(=O)c2cccs2)cc1,?,?,?,?,0%,-81*
Cc1ccccc1CCNCc1cc2cccc(C)c2[nH]c1=O,16µM*,-6%,-7%,13%,16µM*,?
CC(C)(CN)CC(=O)O,-5%,1%,?,1%,-13%,2
O=C(Oc1ccccc1)N1CCC2(CC1)CCN(C(c1ccccc1)c1ccccc1)CC2,-10%,nt,nt,nt,-3%,nt
O=C(O)[C@H]1[C@H]2CN[C@H](C(=O)O)[C@H]21,-22%,nt,nt,nt,-6%,nt
C[C@H]1CCC/C=C/C2C[C@H](O)CC2[C@H](O)/C=C/C(=O)O1 (some centres not stated),0.18µM*,?,?,0.26µM*,0.23µM*,-64*
Cc1ccc2n1Cc1cnnn1-c1ccccc1-2,?,nt,nt,nt,?,12
CCOC(=O)[C@]12Cc3c(cc(OC)c(OC)c3OC)[C@H]1N(C1CCCCC1)C(=O)c1ccccc12,3.7µM*,nt,nt,nt,2.9µM*,-113*
CCc1ccc(C2=NN(CCC(=O)N3CCC4(CC3)OCCO4)C(=O)CC2)cc1,-23%,-1%,21%,2%,1%,-2
C/C(=N\N1CCCCCC1)c1c(O)n(-c2ccccc2C)c(=O)[nH]c1=O,0.13µM*,4%,-4%,11%,-66%,4
Cc1nc2ccccc2c(=O)n1-c1cc(F)ccc1F,-3%,?,-12%,-4%,-2%,4
OC(CNCc1ccccc1)c1ccc(Cl)cc1 (configuration not stated),?,nt,-7%,4%,?,-23
CN1c2ccccc2C(NCCCCCCC(=O)O)c2ccc(Cl)cc2S1(=O)=O (configuration not stated),?,nt,2%,0%,6%,nt
COc1ccc(C2/C=C\CN(C(=O)C3CC3)[C@H](Cc3ccccc3)C(=O)N2Cc2ccc(F)cc2)cc1 (some centres not stated),23µM*,?,0%[9.22 µM],-26%,16µM*,0
CCOC(=O)C1C(C=C(C)C)C1(C)C (configuration not stated),17%,nt,nt,nt,-5%,nt
CCOc1ccc(Nc2c(S(=O)(=O)c3ccc(C)cc3)cnc3ccccc23)cc1,?,nt,nt,nt,16µM*,nt
